# Experimental data published in PubChem BioAssay AID618 (Sanford-Burnham Center for Chemical Genomics, 2007).
# The campaign covered roughly 87,000 compounds. About 540 (0.62%) were called active. The rule behind the calls is not given here. The list comes from a sample in which actives are over-represented; it also holds similar structures and randomly drawn compounds. Measured potencies and affinities stand elsewhere.
# Test: inhibitors of MT1-MMP promoter transcription, cell-based, luciferase reporter, luminescence (AID 618);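 note: actives suppress MT1-MMP promoter-driven transcription so potencies describe inhibitors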
# Conditions: MT1-MMP promoter luciferase reporter cells
row,Structure (SMILES),outcome
1,Cc1ccnn1CCSCC(=O)O,inactive
2,CCCCN1Cc2cc(C(=O)c3cc(F)ccc3O)cnc2NC1=O,inactive
3,CCOc1ccc(OCc2cccc(C(=O)O)c2)cc1,active
4,Cc1cccc(CCNC(=O)C2CCC(=O)N2Cc2ccc(F)cc2)c1 (stereo not given),inactive
5,COc1cc(-c2nnc3n2N=C(c2ccccc2)CS3)cc(OC)c1OC,active
6,COC(=O)c1c(O)c2ccccc2[nH]c1=O,inactive
7,Cn1c(C(=O)N2CCN(Cc3ccccc3)CC2)cc2c(=O)n(C)c3ccccc3c21,inactive
8,OCCN1CCN(CCCN2c3ccccc3Sc3ccc(Cl)cc32)CC1,inactive
9,CCOC(=O)c1c(C)[nH]c(C(=O)OCC(=O)N2CCc3ccccc32)c1C,inactive
10,CCCc1ccc(-c2ccc(C(=O)O)cc2)nc1,inactive
11,O=C(COc1ccccc1Cl)Nc1ccc(Cl)cn1,inactive
12,COc1ccc(C(=O)Nc2ccccn2)cc1,inactive
13,CCCC(=O)Nc1ccc(-c2nc3cc(C)c(C)cc3o2)cc1,inactive
14,Cc1nc2nc(-c3cccs3)cn2nc1C,inactive
15,CNCc1ccc(OCc2ccccc2)c(OC)c1,inactive
16,COc1ccc(C)cc1NC(=O)c1ccc(N(C)S(C)(=O)=O)cc1,inactive
17,O=C(/C=N/O)Nc1ccccc1C(=O)O,inactive
18,CN(C)c1ccc(C(=O)c2ccccc2)cc1,inactive
19,COc1ccccc1NC(=O)c1ccc(N)cc1,inactive
20,CC1CCCN(S(=O)(=O)c2ccc(NC(=O)CN3CCN(C)CC3)cc2)C1 (stereo not given),inactive
21,COC(=O)CNC(=O)[C@@]1(C)C=C[C@@H](Cc2ccccc2)N1C(C)=O,inactive
22,COC(=O)[C@@H]1C[C@@]2(O)[C@H](O)[C@H](O)[C@H](O)C[C@H]2N1Cc1c(F)cccc1Cl,inactive
23,COc1ccc2c(c1)Cc1sc(NC(=O)c3ccco3)nc1-2,inactive

row,Structure (SMILES),outcome
1,COc1cccc(CC2CC(=O)N(CCc3ccc4c(c3)OCO4)C2=O)c1 (stereo not given),inactive
2,C=CCN1C(=NC(=O)CCCC(=O)O)SC2CS(=O)(=O)CC21 (stereo not given),inactive
3,CCn1ncc(Br)c1C(=O)Nc1ccc(C(=O)OC(C)C)cc1,inactive
4,Cc1ccc(NC(=O)CS(=O)CC(=O)NCC2OCCc3ccccc32)c(C)c1 (stereo not given),inactive
5,COc1ccccc1NC(=O)CC1C(=O)NCCN1C(=O)Nc1ccc(Cl)c(Cl)c1 (stereo not given),inactive
6,CC(=O)N=c1sc2ccccc2n1C,inactive
7,CN(C(=O)c1ccco1)c1nnc(C23CC4CC(CC(C4)C2)C3)s1,inactive
8,COc1cc(C2CC(=O)n3c(nc4ccccc43)S2)cc(OC)c1OC (stereo not given),inactive
9,c1cnc(-c2nnc3n2CCCCC3)cn1,inactive
10,CC(=O)N1c2ccccc2C(=O)OC1c1cccnc1 (stereo not given),inactive
11,COC(=O)c1ccccc1NC(=O)C1CC=CCC1C(=O)O (stereo not given),inactive
12,COc1ccc(-n2c(Cc3cccn3C)nnc2SCC(=O)Nc2cccc(F)c2)cc1,inactive
13,O=C(c1nc2nc(-c3ccccc3)cc(C(F)(F)F)n2n1)N1CCOCC1,inactive
14,COc1ccc(OC)c(-n2c(-c3ccccc3)n[nH]c2=S)c1,inactive
15,COc1ccccc1N1CCN(c2nc(C)nc3c2oc2ccccc23)CC1,active
16,CCOc1cccc(C(=O)Nc2nccs2)c1,inactive
17,CCOC(=O)c1nn(-c2cc(C(=O)OC)cc(C(=O)OC)c2)cc1O,inactive
18,Cc1ccc2nc(-c3cccc(S(=O)(=O)N(C)C)c3)cn2c1,inactive
19,CSc1ccc2c(c1)N(CCC1CCCCN1C)c1ccccc1S2 (stereo not given),active
20,COc1ccc(C(NC(N)=O)c2ccccc2)cc1 (stereo not given),inactive
21,CCOc1cccc2cc(-c3nnc(-c4ccccc4)o3)c(=O)oc12,inactive
22,CCCC(=O)Nc1ccc(NC(=O)c2ccccn2)cn1,inactive
23,CC(C)Cc1ccc(S(=O)(=O)N2CCOCC2)cc1,inactive

row,Structure (SMILES),outcome
1,O=C(N1CCOCC1)n1nnc2ccccc21,inactive
2,CCCCOC(=O)C1C2C=C[C@]3(CN(CCCOC)C(=O)[C@H]13)O2 (stereo not given in full),inactive
3,COc1cccc(-c2nc3ccccc3s2)c1,inactive
4,O=C(O)C1CCCCC1C(=O)NC1CCCCC1 (stereo not given),inactive
5,O=C(Nc1nc(-c2ccccn2)cs1)C1COc2ccccc2O1 (stereo not given),inactive
6,COc1cc2c(cc1NC(=O)CN1C(=O)NC3(CCc4ccccc43)C1=O)oc1ccccc12 (stereo not given),inactive
7,COc1ccc2c(c1)C(C)=CC(C)(C)N2C(=O)CN1C(=O)CCC1=O,inactive
8,CC(CN1CCOCC1)C(=O)c1ccccc1 (stereo not given),inactive
9,CCOC(=O)C1=C(C)NC(=O)NC1c1ccccc1Cl (stereo not given),inactive
10,Cc1cc(C)n(C(=O)c2nn(C)c(C)c2[N+](=O)[O-])n1,inactive
11,O=C(CNC(=O)c1ccco1)NCC(=O)OC(C(=O)c1ccccc1)c1ccc(Cl)cc1 (stereo not given),inactive
12,CC(C)n1nnnc1C(c1ccc(F)cc1)N1CCN(C2CCCC2)CC1 (stereo not given),inactive
13,Cc1nc2cc(C(=O)O)ccc2n1C1CCCCC1,inactive
14,COc1ccc(OCc2cccc(C(=O)O)c2)cc1,active
15,c1ccc(-c2nc(-c3ccncc3)no2)cc1,inactive
16,Cc1cc(OCC(=O)N2CCc3ccccc3C2)c2c(-c3ccccc3)cc(=O)oc2c1,inactive
17,COc1ccc(-c2cn3ccc4ccccc4c3n2)cc1,inactive
18,CN1CCc2c(sc3c2c(=O)n(-c2ccccc2)c2nnc(SCc4ccc(Cl)cc4)n32)C1,inactive
19,CC1(C)CC(=O)C(C2C3=C(CC(C)(C)CC3=O)Oc3ccccc32)=C(O)C1 (stereo not given),inactive
20,Cc1ccc(C(=O)Nc2cccc(C(=O)O)c2)cc1S(=O)(=O)N1CCOCC1,inactive
21,Cc1cccc(-n2ncc3c(N4CCC5(CC4)OCCO5)ncnc32)c1,inactive
22,C/C(=C\C(=O)c1ccc(C)cc1)Nc1cccc(O)c1,inactive
23,O=C(O)Cc1ccc(C(=O)c2cccs2)s1,inactive

row,Structure (SMILES),outcome
1,Cc1ccc(Cn2c(Sc3nnc(C)s3)nc3c2c(=O)[nH]c(=O)n3C)cc1,inactive
2,CSc1sc(C(=O)O)c2c1C(=O)CCC2,inactive
3,O=C(Nc1cnc2ccccc2c1)c1ccncc1,inactive
4,Cc1ccc2c(c1)c1c3n2CCCNC3CCC1 (stereo not given),inactive
5,CCc1cn([C@H]2C[C@H](O)[C@@H](CO)O2)c(=O)[nH]c1=O,inactive
6,O=C(c1cccs1)N1CCN(S(=O)(=O)N2CCCCC2)CC1,inactive
7,COc1ccc(OC)c(NS(=O)(=O)c2ccc(N3CCCC3=O)cc2)c1,active
8,CCOC(=O)c1[nH]c(C)c(C(=O)Nc2ccc(C)c(Cl)c2)c1C,inactive
9,N#Cc1ccc(C23CC4(C2)[C@H](CN(Cc2ccc(C(F)(F)F)cc2)[C@@H]4c2ccccc2)C3c2ccc(C(F)(F)F)cc2)cc1 (stereo not given in full),inactive
10,Brc1ccc(NC2=Nc3ccccc3CC2)cc1,inactive
11,Cc1ccc(-c2nnc(Nc3ccccc3)o2)cc1,active
12,CN1Cc2cc(C(=O)c3ccccc3O)cnc2NC1=O,inactive
13,COc1cc(NC(=O)CSc2ncnc3c2cnn3Cc2ccccc2)cc(OC)c1,inactive
14,Cc1ncsc1C(=O)Nc1nc2c(s1)CC(C)CC2 (stereo not given),inactive
15,COc1ccc(-c2cc(=O)c3ccccc3s2)cc1,inactive
16,COc1cccc(-n2nnnc2SCC(=O)Nc2cccc(C)n2)c1,inactive
17,Cc1ccccc1-n1nc(C(=O)c2cccs2)cc(-c2nc3ccccc3[nH]2)c1=N,inactive
18,c1cncc(CNc2c3c(nc4nnnn24)CCCC3)c1,inactive
19,O=S(=O)(Nc1ccc(-c2nc3cccnc3s2)cc1)c1cccs1,inactive
20,O=C(O)C1=C(C(=O)N2CCN(C(=O)c3ccco3)CC2)CCCC1,inactive
21,Cc1ccc(C)c(C(=O)CSc2nnnn2C(C)C)c1,inactive
22,C=CCOc1cc(C)nc(-c2ccccc2O)n1,inactive
23,Cc1cc(C)cc(NC(=O)CCn2ccnc2C)c1,inactive

row,Structure (SMILES),outcome
1,c1ccc2nc(-c3nc4ccccc4o3)ccc2c1,active
2,COCCn1c(SCc2cnc(-c3ccccc3)s2)nnc1-c1ccncc1,inactive
3,CCOC(=O)c1cc(-c2ccccc2)n(CC(=O)N2CCCC2)c1C,inactive
4,CC(=O)c1ccc(OCC(O)CN2CCC(C)CC2)cc1 (stereo not given),inactive
5,CCc1nnc(NC(=O)CSc2nc3c(cc2C#N)CCCC3)s1,inactive
6,O=c1c2ccccc2cnn1-c1ccc(Cl)cc1,inactive
7,CC(C)N=Cc1c(O)[nH]c2ccccc12,inactive
8,O=C(CCSCCc1ccccn1)Nc1ccc(Br)cn1,inactive
9,Cc1ccc(S(=O)(=O)Nc2cccc3ncccc23)s1,active
10,COc1ccc(C)c(S(=O)(=O)Nc2ccc(OCC(=O)O)cc2)c1,inactive
11,CCOC(=O)c1c(C)c(C(=O)Nc2ccc3c(c2)OCO3)c(C)n1C,inactive
12,Clc1ccccc1OCc1nc(-c2ccncc2)no1,inactive
13,COc1cccc(NC(=O)C(=O)N2CCOCC2)c1,inactive
14,CN(C)C(=O)N1CCC(C(=O)NCc2ccc(F)cc2Cl)CC1,inactive
15,Cn1c(/C=C/c2ccc([N+](=O)[O-])o2)nc2ccccc2c1=O,active
16,Cc1cc(N2CC34C=CC(O3)C(C(=O)O)C4C2=O)no1 (stereo not given),inactive
17,CCCCC(=O)c1ccc(O)cc1O,inactive
18,Cc1csc(=O)n1CC(=O)OCc1cccc2ccccc12,inactive
19,O=C(c1cc(-c2cccs2)nc2ccccc12)N1CCN(S(=O)(=O)c2cccc(F)c2)CC1,inactive
20,COc1cc(-c2nc3ccccc3s2)ccc1O,inactive
21,Cn1c(C(=O)N2CCCC(C(=O)NCCc3ccccc3)C2)cc2sccc21 (stereo not given),inactive
22,c1ccc(N2CCN(c3nc4cc5c(cc4s3)OCCO5)CC2)cc1,inactive
23,CCOC(=O)CON1C(=O)c2ccccc2C1=O,inactive
